In test [1] the test system is Plasmodium falciparum Sir2 (PF13_0152, Sir2A). In words: Plasmodium falciparum Sir2A binding compounds – biochemical, small-molecule microarray, 635 nm fluorescence, primary screen (AID 1098).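 Further: score merges spot fluorescence intensity with its signal-to-noise ratio.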 The settings on record: fluorescence 635 nm, higher = more signal.
The nature of test [2]: probe aDKK1 binding to arrayed compounds – biochemical, biotinylated probe, 635/667 nm fluorescence, primary screen (AID 1099).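 Further: score merges 667nm spot fluorescence with signal to noise across triplicate slides.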 The settings on record: small-molecule microarray, higher = more signal.
A short description of test [3]: probe aCHRDL2 binding to arrayed compounds – biochemical, biotinylated probe, 635/667 nm fluorescence, primary screen (AID 1100). The settings on record: small-molecule microarray, higher = more signal.
The nature of test [4]: change in splice reporter luminescence, either direction, cell-based, HEK293, spliceosome inhibition project, primary screen (AID 1101).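 Further: HEK293 cells carrying a splicing-competent luciferase reporter gene; test concentration not given here.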 The settings on record: HEK293 splicing luciferase reporter, 24 h, higher = more signal, called active from +8 up or from −8 down. Background: A reporter such as luciferase makes a cellular process visible.
The target of test [5] is Fibroblast growth factor 10 (Homo sapiens) (UniProt O15520). Briefly: compounds binding fibroblast growth factor 10 – biochemical, small-molecule microarray, 635 nm fluorescence, primary screen (AID 1102). The settings on record: FGF10 binding, fluorescence 635 nm, higher = more signal.
Chain of Fibroblast growth factor 10 (Homo sapiens) (O15520 whole entry, looked up): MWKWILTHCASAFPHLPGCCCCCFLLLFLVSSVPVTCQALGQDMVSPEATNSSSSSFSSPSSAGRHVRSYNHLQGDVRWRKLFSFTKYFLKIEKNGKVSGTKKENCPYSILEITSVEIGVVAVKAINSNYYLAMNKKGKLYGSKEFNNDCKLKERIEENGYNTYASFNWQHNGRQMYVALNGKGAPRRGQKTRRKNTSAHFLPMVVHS
Test [6] relates to glycogen synthase kinase-3 (GSK3A per assay name; protocol says GSK3B). Briefly: compounds binding glycogen synthase kinase-3 – biochemical, small-molecule microarray, 635 nm fluorescence, GSK3A, primary screen (AID 1103). Further: the record names both GSK3A and GSK3B. The settings on record: fluorescence 635 nm, higher = more signal.
Test [7] has as its target Epidermal growth factor receptor (Homo sapiens) (UniProt P00533). In words: compounds binding epidermal growth factor receptor – biochemical, small-molecule microarray, 635 nm fluorescence, primary screen (AID 1104).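 Further: score merges 667 nm emission intensity with spot signal to noise over triplicate slides.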 The settings on record: EGFR binding, higher = more signal.
The target of test [8] is Follistatin-related protein 3 (Homo sapiens) (UniProt O95633). In words: compounds binding follistatin-related protein 3 – biochemical, small-molecule microarray, 635 nm fluorescence, primary screen (AID 1105).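 Further: score merges emission near 667 nm and signal to noise per printed spot across three slides.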 The settings on record: FSTL3 binding, higher = more signal.
Chain of Follistatin-related protein 3 (Homo sapiens) (O95633 whole entry, looked up): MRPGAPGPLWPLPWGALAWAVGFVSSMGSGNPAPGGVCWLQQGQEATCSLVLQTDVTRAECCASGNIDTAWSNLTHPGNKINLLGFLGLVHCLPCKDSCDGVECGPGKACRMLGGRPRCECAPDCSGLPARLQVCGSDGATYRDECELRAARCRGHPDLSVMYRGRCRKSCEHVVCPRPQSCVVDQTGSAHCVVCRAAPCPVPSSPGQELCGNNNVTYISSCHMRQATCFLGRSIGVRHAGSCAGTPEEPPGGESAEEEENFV
Test [9] has as its target Dickkopf-related protein 1 (Homo sapiens) (UniProt O94907). In words: small molecules binding DKK1 protein – biochemical, small-molecule microarray, 635 nm fluorescence scan, primary screen (AID 1106).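 Further: score merges emission near 667 nm with signal to noise over three replicate slides.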 The settings on record: higher = more signal.
In test [10] the test system is Inhibin beta A chain (activin A). In words: small molecules binding activin A – biochemical, small-molecule microarray, 635 nm fluorescence scan, primary screen (AID 1107).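 Further: mouse activin A protein probed at 4.33 µg/mL on printed slides; score merges bound-protein fluorescence near 667 nm with spot signal-to-noise.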 The settings on record: INHBA, higher = more signal.
Test [11] has as its system Human papillomavirus type 1a protein E7 (residues 44-93). In words: small molecules binding HPV E7 44-93 – biochemical, small-molecule microarray, residues 44-93, 635 nm fluorescence, primary screen (AID 1108).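 Further: E7 fragment applied at 1 µg/mL in TBST for 1 h at 4 C; score combines spot fluorescence with its signal to noise ratio.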 The settings on record: fluorescence 635 nm, higher = more signal.
Test [12] can be described thus: hepatitis C replication reporter changes, two-sided – Huh7 cells, luciferase reporter, HCV replication inhibitor project, primary screen (AID 1109).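 Further: huh7 hepatoma cells harbouring a luciferase neomycin HCV replicon reporter; luciferase luminescence as measure of HCV replicon replication; test concentration not given here.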 The settings on record: Huh7 HCV replicon luciferase reporter, 48 h; higher = more signal.
For test [13], the target named is Left-right determination factor 2 (Homo sapiens) (UniProt O00292). In words: small molecules binding LEFTY2 protein – biochemical, small-molecule microarray, 635 nm fluorescence scan, primary screen (AID 1110). The settings on record: higher = more signal.
Chain of Left-right determination factor 2 (Homo sapiens) (O00292 whole entry, looked up): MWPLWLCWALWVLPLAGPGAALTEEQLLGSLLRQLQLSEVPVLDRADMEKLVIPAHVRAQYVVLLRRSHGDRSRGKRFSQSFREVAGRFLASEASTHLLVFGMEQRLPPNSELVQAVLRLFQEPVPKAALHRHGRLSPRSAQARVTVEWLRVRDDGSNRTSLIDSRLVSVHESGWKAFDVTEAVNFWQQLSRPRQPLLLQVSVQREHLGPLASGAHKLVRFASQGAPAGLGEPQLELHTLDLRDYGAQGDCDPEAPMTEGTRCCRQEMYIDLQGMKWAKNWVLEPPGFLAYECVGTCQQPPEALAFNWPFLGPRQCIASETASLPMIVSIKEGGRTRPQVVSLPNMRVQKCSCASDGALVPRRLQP
Test [14] has as its target Calmodulin-1 (Homo sapiens) (UniProt P0DP23). Briefly: small molecules binding calmodulin-1 with EGTA – biochemical, small-molecule microarray, Cy5-labelled CALM1, profiling panel (AID 1111).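 Further: labelled calmodulin applied in Tris saline Tween buffer holding calcium plus EGTA and DTT.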 The settings on record: Cy5-CALM1 binding fluorescence, higher = more signal.
The target is the same in test [15]. Briefly: small molecules binding Ca-loaded calmodulin-1 – biochemical, small-molecule microarray, Cy5-labelled CALM1, plus calcium, artefact control for SMM control-protein annotation, profiling panel (AID 1112).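 Further: score merges spot fluorescence with signal to noise from triplicate slides.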 The settings on record: Cy5-CALM1 binding fluorescence, higher = more signal.
Test [16] can be described thus: probe aWnt5a binding to arrayed compounds – biochemical, biotinylated probe, 635/667 nm fluorescence, primary screen (AID 1113).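 Further: score merges 667 nm fluorescence intensity with signal-to-noise per printed feature.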 The settings on record: small-molecule microarray, higher = more signal.
Test [17] is described as follows: probe aShh binding to arrayed compounds – biochemical, biotinylated probe, 635/667 nm fluorescence, primary screen (AID 1114).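 Further: probe is biotin-labelled aShh protein from a stem cell growth factor screen; measures binding of labelled protein to compounds printed on the slide; score merges feature fluorescence at 667 nm with signal-to-noise.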 The settings on record: small-molecule microarray, higher = more signal.
Test [18] is described as follows: probe aNog binding to arrayed compounds – biochemical, biotinylated probe, 635/667 nm fluorescence, primary screen (AID 1115).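 Further: probe is biotinylated aNog protein used at 0.15 µg/mL for 1 h at 4 C; z-score combines 667 nm fluorescence of each spot with its signal to noise.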 The settings on record: small-molecule microarray, higher = more signal.
The target of test [19] is Torsin-1A-interacting protein 1 (Homo sapiens) (UniProt Q5JTV8). Briefly: compound microarray binding of lysate hLAP1 – cell lysate, small-molecule microarray, COS7 lysate, 635/667 nm fluorescence, primary screen (AID 1116). The settings on record: 635 nm fluorescence, higher = more signal.
Chain of Torsin-1A-interacting protein 1 (Homo sapiens) (Q5JTV8 whole entry, looked up): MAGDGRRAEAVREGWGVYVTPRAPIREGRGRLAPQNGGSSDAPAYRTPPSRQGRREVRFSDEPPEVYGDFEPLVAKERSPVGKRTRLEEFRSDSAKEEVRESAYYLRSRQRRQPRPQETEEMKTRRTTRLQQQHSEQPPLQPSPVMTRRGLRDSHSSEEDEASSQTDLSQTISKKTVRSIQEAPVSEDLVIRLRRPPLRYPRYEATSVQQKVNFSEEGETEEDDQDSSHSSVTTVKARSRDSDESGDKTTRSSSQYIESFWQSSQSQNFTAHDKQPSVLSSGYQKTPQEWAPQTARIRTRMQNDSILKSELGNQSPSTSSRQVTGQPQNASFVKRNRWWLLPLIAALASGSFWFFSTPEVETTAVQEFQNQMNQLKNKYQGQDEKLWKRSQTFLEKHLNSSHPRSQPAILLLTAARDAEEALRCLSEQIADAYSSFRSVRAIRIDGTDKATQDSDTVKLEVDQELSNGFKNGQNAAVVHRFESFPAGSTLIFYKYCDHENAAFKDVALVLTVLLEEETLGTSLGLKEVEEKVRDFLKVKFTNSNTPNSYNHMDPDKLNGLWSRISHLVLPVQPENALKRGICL
The target in test [20] is Alpha-bungarotoxin (Bungarus multicinctus) (UniProt P60615). Briefly: compounds binding labelled alpha-BTX control protein – biochemical, small-molecule microarray, Alexa647 label, 635/667 nm fluorescence, artefact control for SMM control protein annotation, profiling panel (AID 1117). The settings on record: alpha-BTX-A647 binding fluorescence, higher = more signal.
Chain of Alpha-bungarotoxin (Bungarus multicinctus) (P60615 whole entry, looked up): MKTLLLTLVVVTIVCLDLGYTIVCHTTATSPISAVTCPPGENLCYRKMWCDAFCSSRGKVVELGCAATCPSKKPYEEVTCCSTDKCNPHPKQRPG

Active and inactive are the calls of the source.

Chain of Epidermal growth factor receptor (Homo sapiens) (P00533 whole entry, looked up): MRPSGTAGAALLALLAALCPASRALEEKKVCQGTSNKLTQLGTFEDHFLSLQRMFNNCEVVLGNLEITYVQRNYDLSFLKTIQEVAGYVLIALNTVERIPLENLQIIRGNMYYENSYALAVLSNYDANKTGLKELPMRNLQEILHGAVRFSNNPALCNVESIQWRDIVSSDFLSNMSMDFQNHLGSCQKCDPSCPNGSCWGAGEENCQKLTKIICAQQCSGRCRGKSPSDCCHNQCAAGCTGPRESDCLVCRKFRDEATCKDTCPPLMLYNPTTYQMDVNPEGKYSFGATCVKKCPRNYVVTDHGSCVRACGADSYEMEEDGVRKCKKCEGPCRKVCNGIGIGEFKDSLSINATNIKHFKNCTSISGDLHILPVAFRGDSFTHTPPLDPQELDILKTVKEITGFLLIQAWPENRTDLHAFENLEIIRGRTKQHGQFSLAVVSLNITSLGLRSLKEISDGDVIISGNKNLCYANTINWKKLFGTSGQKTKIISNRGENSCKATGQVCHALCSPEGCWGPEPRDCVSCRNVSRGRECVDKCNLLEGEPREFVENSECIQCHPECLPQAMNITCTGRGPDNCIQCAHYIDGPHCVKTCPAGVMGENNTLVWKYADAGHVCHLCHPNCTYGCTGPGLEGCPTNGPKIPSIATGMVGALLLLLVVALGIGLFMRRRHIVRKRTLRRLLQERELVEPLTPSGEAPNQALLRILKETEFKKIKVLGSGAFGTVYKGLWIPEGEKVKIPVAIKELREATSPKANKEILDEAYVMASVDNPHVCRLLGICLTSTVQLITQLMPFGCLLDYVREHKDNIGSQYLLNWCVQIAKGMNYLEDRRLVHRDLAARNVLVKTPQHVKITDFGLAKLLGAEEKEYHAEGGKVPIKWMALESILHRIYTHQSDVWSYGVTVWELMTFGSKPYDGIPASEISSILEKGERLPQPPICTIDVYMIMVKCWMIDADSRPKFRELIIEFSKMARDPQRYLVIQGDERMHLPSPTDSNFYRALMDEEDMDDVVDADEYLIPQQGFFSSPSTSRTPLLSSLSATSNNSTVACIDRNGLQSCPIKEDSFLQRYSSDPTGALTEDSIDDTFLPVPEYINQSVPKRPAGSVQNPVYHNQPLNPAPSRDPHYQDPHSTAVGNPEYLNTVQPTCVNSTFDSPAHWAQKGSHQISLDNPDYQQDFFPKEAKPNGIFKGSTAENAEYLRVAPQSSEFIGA
Chain of Dickkopf-related protein 1 (Homo sapiens) (O94907 whole entry, looked up): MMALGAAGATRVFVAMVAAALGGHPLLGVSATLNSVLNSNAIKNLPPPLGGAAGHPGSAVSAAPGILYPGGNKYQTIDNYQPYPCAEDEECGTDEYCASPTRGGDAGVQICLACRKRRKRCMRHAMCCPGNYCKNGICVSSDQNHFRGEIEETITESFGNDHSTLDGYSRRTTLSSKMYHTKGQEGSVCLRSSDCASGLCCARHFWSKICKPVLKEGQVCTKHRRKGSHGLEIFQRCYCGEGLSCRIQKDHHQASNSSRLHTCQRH

Regarding `CCOC(=O)c1ccc(NC(=O)O[C@H]2[C@H](OC(=O)Nc3ccc4c(c3)OCO4)[C@@H](OC(=O)Nc3ccc4c(c3)OCO4)[C@@H](OC)O[C@@H]2CO)cc1`, the composite z-score stood at 1.41 in test [1]; 0.164 in test [2]; 0.157 in test [3]; 1.4 in test [5]; 1.33 in [6]; 0.308 in [7]. Also, the composite z-score in [8] amounted to 1.49; in test [9] it was 0.624; in [10], 0.51; in test [11] it was 1.27; in test [13], 0.48; in test [14], 0.517. The composite z-score in test [15] is -0.393; in test [16], 0.0321; in test [17] it was -0.0664; in test [18], 1.08; in test [19] it was 1.52; in test [20], 0.908. Besides, the z-score is -0.616 (inactive) in [4] and 1.5 in test [12].

Regarding `CCOC(=O)C[C@H]1[C@H](OC(=O)c2cc3ccccc3oc2=O)[C@@H](NC(=O)Cc2ccc(OC)cc2)c2cc(OCCCO)ccc2N1C(=O)c1ccc2ccccc2n1`, the composite z-score in [1] was 0.195; in test [2], 0.0588; in [3], -0.335; in test [5] it was 1.28; in test [6] it was 0.372; in test [7] it was 0.409. The composite z-score was 0.889 in [8]; 0.578 in [9]; 0.155 in test [10]; 0.178 in [11]; 0.774 in test [13]; -0.0597 in [14]. Moreover, the composite z-score in test [15] was -0.399; in test [16] it was 0.0257; in test [17], -0.214; in [18], 0.0023; in test [19], 0.514; in test [20] it was 0.26. The z-score in test [4] is 0.126 (inactive); in [12], -0.664.

For `[N-]=[N+]=Nc1ccccc1[C@H]1OC(c2ccc(OCCCO)cc2)=N[C@@]1(Cc1ccccc1)C(=O)N1CCCCC1`, the composite z-score in test [1] turned out to be 0.813; in test [2], 1.04; in [3], 1.13; in test [5], 1.45; in test [6], 0.99; in test [7], 0.422. Also, the composite z-score in test [8] worked out at 1.11; in test [9] it was 1.18; in test [10], 1.03; in test [11] it was 1.45; in test [13] it was 0.346; in [14], 1.53. Further, the composite z-score in [15] stood at 0.735; in test [16] it was 0.299; in test [17], 0.204; in test [18], 1.28; in test [19], 2.12; in test [20] it was 1.53. Also, the values for the z-score in test [4] and in [12] were 1.35 (inactive) and -2.13, respectively.

With `COC(=O)[C@@]1(Cc2ccccc2)[C@@H]2C(=CC(=O)[C@H]2CC(=O)C(=O)N(C)C)CN1C(=O)c1ccccc1`, the composite z-score in test [1] stood at 0.971; in test [2], 1.08; in test [3], 1.17; in [5], 0.473; in test [6], 0.982; in [7] it was 0.159. Besides, the composite z-score was 0.471 in test [8]; -0.465 in [9]; 1.25 in test [10]; 0.883 in test [11]; 0.25 in test [13]; 1.31 in test [14]. The composite z-score turned out to be 0.477 in [15]; 0.188 in [16]; 0.21 in test [17]; 1.46 in test [18]; 0.275 in test [19]; 0.409 in test [20]. Besides, the z-score in [4] is 2.93 (inactive); in test [12], -2.36.

As to `COC(=O)[C@@]1(Cc2ccc(OC)cc2)[C@H]2c3cc(C(=O)N(C)C)n(CCO)c3C[C@H]2CN1C(=O)c1ccccc1`, the composite z-score is 0.137 in test [1]; 1.14 in test [2]; 1.27 in test [3]; 0.0882 in test [5]; -0.402 in test [6]; -0.735 in test [7]. In addition, the composite z-score in [8] is -0.42; in test [9] it was -1.18; in test [10] it was 1.07; in test [11], -0.317; in [13], -0.511; in [14] it was 1.67. The composite z-score in [15] is 1.1; in test [16], -0.0398; in test [17], 0.0044; in test [18], -0.426; in [19] it was 3.28; in test [20] it was 1.18. In addition, the z-score in test [4] is 0.994 (inactive); in test [12], -0.441.

Source of the values: PubChem BioAssay.
